The source of these data is PubChem BioAssay.

Experiment [1] in a line: growth inhibition of DIPG glioma cells, dose response, cell-based, SU-DIPG-XVII, MIPE5.0, CellTiter-Glo, qHTS (AID 1347060; cut-off not given, nearly all actives have AC50 up to about 26 µM;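 for AC50: cells exposed to compound for 48 hours before viability readout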). The note with it: SU-DIPG-XVII viability, CellTiter-Glo ATP luminescence. A general note: ATP-based viability assays read luminescence as a measure of living cells.
Experiment [2] in a line: growth inhibition of DIPG glioma cells, dose response, cell-based, SU-DIPG-XIII, MIPE4.0, CellTiter-Glo, qHTS (AID 1347061; cut-off not given, nearly all actives have AC50 up to about 37 µM;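 note: cells exposed to compound for 48 hours before readout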). Conditions: SU-DIPG-XIII viability, CellTiter-Glo ATP luminescence.
The nature of experiment [3]: growth inhibition of DIPG glioma cells, dose response, cell-based, JHH-DIPG-1, MIPE4.0, CellTiter-Glo, qHTS (AID 1347062; cut-off not given, nearly all actives have AC50 up to about 27 µM;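 for AC50: cells exposed to compound for two days before readout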). The note with it: JHH-DIPG-1 viability, CellTiter-Glo ATP luminescence.
A short description of experiment [4]: growth inhibition of DIPG glioma cells, dose response, cell-based, SU-DIPG-IV, MIPE4.0, CellTiter-Glo, qHTS (AID 1347063; cut-off not given, nearly all actives have AC50 up to about 30 µM;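 note: compound exposure lasted 48 hours before the viability readout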). The note with it: SU-DIPG-IV viability, CellTiter-Glo ATP luminescence.
Experiment [5] is described as follows: growth inhibition of DIPG glioma cells, dose response, cell-based, SU-DIPG-XIII, MIPE5.0, CellTiter-Glo, qHTS (AID 1347064; cut-off not given, nearly all actives have AC50 up to about 23 µM;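 for AC50: cells exposed to compound for 48 hours before the viability read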). Conditions: SU-DIPG-XIII viability, CellTiter-Glo ATP luminescence.
The nature of experiment [6]: viability loss in pontine glioma line – cell-based, SU-DIPG-XXV, MIPE5.0, CellTiter-Glo, qHTS, dose response (AID 1347065; cut-off not given, nearly all actives have AC50 up to about 26 µM;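 note: cells exposed to compound for 48 hours before ATP readout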). Conditions: CellTiter-Glo ATP luminescence.
Experiment [7] is described as follows: SU-DIPG-VI glioma cell viability, MIPE4.0 library, CellTiter-Glo luminescence, qHTS (AID 1347066; cut-off not given, nearly all actives have AC50 up to about 30 µM;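 note: cells exposed to compound for 48 hours before readout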). The note with it: CellTiter-Glo ATP luminescence.
Experiment [8] in a line: JHH-DIPG-1 glioma cell viability, MIPE5.0 library, CellTiter-Glo luminescence, qHTS (AID 1347067; cut-off not given, nearly all actives have AC50 up to about 26 µM;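 note: cells exposed to compound for 48 hours before readout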). Conditions: JHH-DIPG-1 glioma viability, CellTiter-Glo ATP luminescence.
A short description of experiment [9]: SU-DIPG-XXV glioma cell viability, MIPE5.0 library, qHTS (AID 1347068; cut-off not given, nearly all actives have IC50 up to about 30 µM;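 for IC50: cells exposed to compound for 48 hours before viability readout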). On the technique in general: qHTS replaces the single test concentration by a dilution series.
A short description of experiment [10]: sensitizers of A549 cells to miR-34 induction, primary screen, imaging, A549 dox-inducible miR-34, nuclei and caspase counts (AID 1347080;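 active = compounds whose cell count with miR-34 switched on is under 0.7 times the count with it off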). The note with it: A549 miR-34 inducible, Hoechst nuclei count, 48 h.
Experiment [11] in a line: modifiers of HSF1 nuclear foci, imaging, Selleck Cancer Library (AID 1347162; in the data active = plate-normalised HSF1 focus index below about 0.46). Conditions: human cells, at 10 µM; SSMD: measured here: HSF1 foci SSMD mean; cell count: measured here: cell number; plate-normalised HSF1 focus index: stronger effect = lower value.
Experiment [12] is described as follows: survival rescue of mitochondrial mutant cells in low glucose, primary screen, MELAS cybrids, Rieske KO mouse fibroblasts, CellTiter-Glo (AID 1508586;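 active = mean z-score across replicates of 1.96 or higher in either the MELAS or the Rieske mutant cell line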;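 note: z relative to plate mean and SD of compound and empty wells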).
A short description of experiment [13]: ovarian cancer cell viability with rucaparib, profiling panel, oncology-focused library, rucaparib conditional (AID 1508598). Conditions: patient-derived ovarian cancer cells, CellTiter-Glo viability, 144 h, stronger effect = lower value.

The structures appear in SMILES notation. Results filed as inconclusive are left out. Activity calls are given as the source filed them.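 Rule for the calls, unless noted: active = normalized viability below 100% at a tested concentration; inactive = the rest.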

Take `COc1ccc2c(OCc3nnc4ccc(-c5ccccc5)nn34)ccnc2c1`: the compound was called inactive in [1], in experiment [2], in experiment [3], in [4], in experiment [5] and in experiment [6]. In addition, the compound was classed as inactive in experiment [7], in [8] and in experiment [9].
With `Clc1cccc(-n2nnnc2NCc2ccccc2Oc2ccccn2)c1Cl`, the outcome in [1], in experiment [2], in [3], in experiment [4], in experiment [5] and in [6] was inactive. For the same compound, the compound was called inactive in experiment [7], in experiment [8] and in experiment [9].
With `C[C@@H](Oc1ccc2[nH]nc(/C=C/c3cnn(CCO)c3)c2c1)c1c(Cl)cncc1Cl`, the AC50 – broadly, the concentration giving half of the maximal activity seen – in experiment [1] was 0.0295 µM (active); in [2] it was 0.418 µM (active); in experiment [3], 20.9 µM (active); in experiment [4], 5.9 µM (active); in [5], 0.0148 µM (active); in experiment [6] it was 0.0105 µM (active). Also, the AC50 in experiment [7] was 16.6 µM (active); in experiment [8], 0.468 µM (active). For the same compound, the IC50 (as a rule, the concentration that inhibits the measured activity by half) in experiment [9] was 2.09 µM (active).
For the compound `C=CC(=O)Nc1cccc(Oc2nc(Nc3ccc(N4CCN(C)CC4)cc3OC)ncc2Cl)c1`, the AC50 in experiment [1] is 3.32 µM (active); in experiment [3], 20.9 µM (active); in [4] it was 14.8 µM (active); in experiment [5], 6.61 µM (active); in [6] it was 4.17 µM (active); in experiment [7], 16.6 µM (active). Also, in experiment [8], the concentration at half-maximal activity (AC50) is 8.33 µM (active). The compound was called inactive in [2]. The IC50 in experiment [9] was 2.63 µM (active). Also, the fold change in experiment [10] (stronger effect = lower value, cell number ratio, induced over uninduced) is 0.841 (inactive); in experiment [10] (measured here: relative caspase fold change +Dox/-Dox) it was 0.924. Also, the cell count in [10] (measured here: total cells with miR-34 induction, stronger effect = lower value) was found to be 4420; in [10] (measured here: total cells without miR-34 induction), 5250; in [11], 5190. This compound came in with an SSMD in experiment [11] of -3.65. Besides, the plate-normalised HSF1 focus index in experiment [11] was 0.843 (inactive). For the same compound, the z-score in experiment [12] (MELAS cybrid survival, CellTiter-Glo 48 h, stronger effect = higher value) was -0.337 (inactive); in experiment [12] (Rieske KO mouse fibroblast survival, CellTiter-Glo 72 h), 0.584. For the same compound, the viability (as a rule, a read-out of living cells in per cent, often relative to untreated cells) is 115% (inactive) in experiment [13] (at 0.000305 µM, OCI-C5x cells, with rucaparib 10 µM, 100% = cells with rucaparib alone); 104% (inactive) in experiment [13] (at 0.000305 µM, OCI-C5x cells, without rucaparib); 114% (inactive) in [13] (at 0.000305 µM, OCI-P5x cells, with rucaparib 20 µM, 100% = cells with rucaparib alone); 112% (inactive) in experiment [13] (at 0.000305 µM, OCI-P5x cells, without rucaparib); 117% (inactive) in experiment [13] (at 0.00122 µM, OCI-C5x cells, with rucaparib 10 µM, 100% = cells with rucaparib alone); 120% (inactive) in [13] (at 0.00122 µM, OCI-C5x cells, without rucaparib). The viability in experiment [13] (at 0.00122 µM, OCI-P5x cells, with rucaparib 20 µM, 100% = cells with rucaparib alone) is 108% (inactive); in experiment [13] (at 0.00122 µM, OCI-P5x cells, without rucaparib), 114% (inactive); in experiment [13] (at 0.00488 µM, OCI-C5x cells, with rucaparib 10 µM, 100% = cells with rucaparib alone), 107% (inactive); in experiment [13] (at 0.00488 µM, OCI-C5x cells, without rucaparib) it was 118% (inactive); in experiment [13] (at 0.00488 µM, OCI-P5x cells, with rucaparib 20 µM, 100% = cells with rucaparib alone) it was 119% (inactive); in [13] (at 0.00488 µM, OCI-P5x cells, without rucaparib), 118% (inactive). Also, the viability in experiment [13] (at 0.0195 µM, OCI-C5x cells, with rucaparib 10 µM, 100% = cells with rucaparib alone) was 115% (inactive); in experiment [13] (at 0.0195 µM, OCI-C5x cells, without rucaparib), 112% (inactive); in experiment [13] (at 0.0195 µM, OCI-P5x cells, with rucaparib 20 µM, 100% = cells with rucaparib alone), 108% (inactive); in [13] (at 0.0195 µM, OCI-P5x cells, without rucaparib), 118% (inactive); in [13] (at 0.0781 µM, OCI-C5x cells, with rucaparib 10 µM, 100% = cells with rucaparib alone) it was 119% (inactive); in [13] (at 0.0781 µM, OCI-C5x cells, without rucaparib), 116% (inactive). The viability in experiment [13] (at 0.0781 µM, OCI-P5x cells, with rucaparib 20 µM, 100% = cells with rucaparib alone) was 115% (inactive); in experiment [13] (at 0.0781 µM, OCI-P5x cells, without rucaparib), 115% (inactive); in [13] (at 0.313 µM, OCI-C5x cells, with rucaparib 10 µM, 100% = cells with rucaparib alone), 115% (inactive); in experiment [13] (at 0.313 µM, OCI-C5x cells, without rucaparib), 120% (inactive); in experiment [13] (at 0.313 µM, OCI-P5x cells, with rucaparib 20 µM, 100% = cells with rucaparib alone), 119% (inactive); in [13] (at 0.313 µM, OCI-P5x cells, without rucaparib) it was 118% (inactive). The viability in experiment [13] (at 1.25 µM, OCI-C5x cells, with rucaparib 10 µM, 100% = cells with rucaparib alone) is 106% (inactive); in experiment [13] (at 1.25 µM, OCI-C5x cells, without rucaparib), 45.1% (active); in [13] (at 1.25 µM, OCI-P5x cells, with rucaparib 20 µM, 100% = cells with rucaparib alone) it was 108% (inactive); in [13] (at 1.25 µM, OCI-P5x cells, without rucaparib), 94.6% (active); in [13] (at 5 µM, OCI-C5x cells, with rucaparib 10 µM, 100% = cells with rucaparib alone), 91.6% (active); in experiment [13] (at 5 µM, OCI-C5x cells, without rucaparib), 115% (inactive). Further, the viability in [13] (at 5 µM, OCI-P5x cells, with rucaparib 20 µM, 100% = cells with rucaparib alone) was 104% (inactive); in experiment [13] (at 5 µM, OCI-P5x cells, without rucaparib), 67.9% (active).
